{"source": "PubChem BioAssay (NCATS)", "note": "Inconclusive results are not listed. Entries that show only a call come without a potency. Activity calls are given as the source filed them. The call rests on the fitted dose curve; in most records, active means well fitted inhibition curve with a large enough effect; inconclusive means small, poorly fitted or top-dose-only effect; inactive means flat fitted curve, though single readings scatter."}
{"target": "Calcium and integrin-binding protein 1 (Homo sapiens) (UniProt Q99828)", "sequence (Q99828 whole entry, looked up)": "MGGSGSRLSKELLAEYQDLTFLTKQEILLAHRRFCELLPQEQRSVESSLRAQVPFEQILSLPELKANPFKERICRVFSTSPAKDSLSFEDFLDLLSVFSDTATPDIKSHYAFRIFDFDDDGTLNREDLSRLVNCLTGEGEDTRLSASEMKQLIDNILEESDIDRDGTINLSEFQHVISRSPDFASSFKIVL", "test": "Primary qHTS for Identification of Calcium Integrin Binding Protein 1 (CIB1) Competitor (AID 1508620);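 further: GST tagged CIB1 binding a fluorescein labelled alphaIIb integrin peptide tracer; top concentration of the series differs between compounds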", "conditions": "CIB1-GST / FITC-alphaIIb peptide fluorescence polarization; series mostly up to 114 µM", "in_short": "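Fluorescence polarization competition: CIB1-GST (1 uM final) preincubated with compound 15 min at room temperature, then FITC-labeled alphaIIb peptide (100 nM final) added for another 15 min. Polarization read at Ex 480/Em 540.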"}
{"molecule": "N#Cc1ccc(-c2ccc(-c3nc4ccccc4c(=O)[nH]3)o2)cc1", "Potency": "inactive"}
{"molecule": "Cc1cccc([S+](=O)([O-])NC2CCN(C#N)CC2)c1", "Potency": "inactive"}
{"molecule": "N#Cc1cccc(NS(=O)(=O)c2ccc3c(c2)CCC(=O)N3)c1", "Potency": "inactive"}
{"molecule": "COc1ccc(C(=O)N(Cc2cccs2)Cc2cccs2)c(O)c1", "Potency": "inactive"}
{"molecule": "COC(=O)c1ccccc1NC(=O)c1ccc(F)cc1F", "Potency": "inactive"}
{"molecule": "CC(C)(C)OC(=O)NCCCNc1ncnc2ccc(-c3ccc4c(c3)OCO4)cc12", "Potency": "inactive"}
{"molecule": "O=C(NCCc1nc2ccccc2n1CCCc1ccccc1)C1CCCCC1", "Potency": "inactive"}
{"molecule": "Cc1ccc2nc3sc(C(=O)N4CCOCC4)cc3cc2c1", "Potency": "inactive"}
{"molecule": "O=C(CNC(=O)c1ccc2cc[nH]c2c1)OC(C(=O)Nc1cc(C(F)(F)F)ccc1Cl)c1ccccc1", "note": "(stereo not given)", "Potency": "inactive"}
{"molecule": "Cc1ccc(-c2ccc(=O)n(CC(=O)NCc3ncc[nH]3)n2)cc1", "Potency": "inactive"}
{"molecule": "Cn1nnnc1Sc1ncnc2scc(-c3cccc(N)c3)c12", "Potency": "inactive"}
{"molecule": "COc1ccc(C2Nc3ccccc3C(=O)N2Cc2ccccc2)cc1COc1ccc(C)cc1", "note": "(stereo not given)", "Potency": "inactive"}
{"molecule": "Cc1noc(C)c1-c1ccc(Nc2nc(-c3ccncc3)nc3ccccc23)cc1F", "Potency": "inactive"}
{"molecule": "CC(=O)c1ccc(NC(=O)c2cnn3c(C)cc(C)nc23)cc1", "Potency": "inactive"}
{"molecule": "O=C(O)c1cccnc1SC1=NS(=O)(=O)c2ccccc21", "Potency": "inactive"}
{"molecule": "O=C(Cc1nnc(-c2cc3ccccc3[nH]2)s1)Nc1cc(C(F)(F)F)ccc1Cl", "Potency": "inactive"}
{"molecule": "O=C(CNC(=O)c1ccc(Cl)c(C(F)(F)F)c1)OC(C(=O)Nc1cc(C(F)(F)F)ccc1Cl)c1ccccc1", "note": "(stereo not given)", "Potency": "inactive"}
{"molecule": "O=C(Cc1nnc(CNC(=O)c2ccccc2)s1)Nc1ccc(C(F)(F)F)cc1Cl", "Potency": "inactive"}
{"molecule": "O=C(c1ccc2c(c1)ncn2-c1cccc(C(F)(F)F)c1)N1CCCCC1", "Potency": "inactive"}
{"molecule": "CC(=O)c1cc2c(s1)c1cnn(Cc3ccccc3F)c(=O)c1n2C", "Potency": "inactive"}
{"molecule": "CN1CCc2sc(NC(=O)Cc3ccccc3)c(C(=O)Nc3ccc(Cl)cc3)c2C1", "Potency": "inactive"}
{"molecule": "Cc1ccc(CNc2ncc(N3CCCCC3)cn2)cc1", "Potency": "inactive"}
{"molecule": "Cc1cc(-c2nnc3n2CCCCCC3)c(C)n1-c1ccccc1", "Potency": "inactive"}
{"molecule": "Cc1cc(C)nc(NC(=S)N2CC3CN(c4ncc(C(F)(F)F)cc4Cl)CC3C2)c1", "note": "(stereo not given)", "Potency": "inactive"}
{"molecule": "Cc1cccc(-n2cnc3cc(C(=O)N4CCCC(c5ccccc5)C4)ccc32)c1", "note": "(stereo not given)", "Potency": "inactive"}
{"molecule": "CN(Cc1ccco1)c1ncnc2ccc(-c3ccc4c(c3)OCCO4)cc12", "Potency": "inactive"}
{"molecule": "CCOC(=O)c1ccc(O)c2ncc(NCC3CCCN(CCc4ccccc4)C3)cc12", "note": "(stereo not given)", "Potency": "inactive"}
{"molecule": "CC(=O)Nc1cccc([S+](=O)([O-])N2CCCN([S+](=O)([O-])c3cccc(NC(C)=O)c3)CC2)c1", "Potency": "inactive"}
{"molecule": "S=C(Nc1cc(Cl)ccn1)N1CCN(c2ccc(Cl)c(Cl)c2)CC1", "Potency": "inactive"}
{"molecule": "CCOc1ccc(CCNC(=O)c2csc(Br)n2)cc1OCC", "Potency": "inactive"}
{"molecule": "COc1ccc(-c2nnc3n2N=C(c2ccccc2OC)CS3)cc1", "Potency": "inactive"}
{"molecule": "O=C1NS(=O)(=O)c2cscc21", "Potency": "inactive"}
{"molecule": "CCOC(=O)c1ccc(-n2c(C)cc(-c3nnc4n3CCCCC4)c2C)cc1", "Potency": "inactive"}
{"molecule": "N#CC1CCN(c2nc(-c3ccc(Br)cc3)cs2)CC1", "Potency": "inactive"}
{"molecule": "Cc1cc2c(s1)c1cnn(Cc3ccccc3F)c(=O)c1n2Cc1ccccc1F", "Potency": "inactive"}
{"molecule": "c1c[nH]c(C2CCN(c3ncc(-c4ccc5c(c4)OCCCO5)s3)CC2)n1", "Potency": "inactive"}
{"molecule": "O=C1CCCC2=C1C(c1[nH]ncc1Br)N=C(Nc1nc3ccccc3o1)N2", "note": "(stereo not given)", "Potency": "inactive"}
{"molecule": "CC(C)(C)OC(=O)NCCOCCOCCOCCn1ncc2c1CCCC2NC(=O)c1ccccn1", "note": "(stereo not given)", "Potency": "inactive"}
{"molecule": "COc1ccc(C2Nc3ccccc3C(=O)N2Cc2ccc(-c3ccccc3)cc2)cc1COc1ccc(NC(C)=O)cc1", "note": "(stereo not given)", "Potency": "inactive"}
{"molecule": "CCOc1ccc(CCNC(=O)C2(c3ccccc3)CC2)cc1OCC", "Potency": "inactive"}
